Measurements taken from publication PMC11062922 (Nature Chemical Biology, 2023).
Read-outs that look alike come from different tables or passages of the source.

Assays:
Design in all cases: species or system human, MV4-11 + K-562 + COLO205 + SK-N-BE2 + OVCAR-8
ACVR1B = conditions: read-out: apparent Kd, n = 1
ACVR1 = conditions: read-out: apparent Kd; compound concentrations: 100 nM and 1000 nM (sheet 'Samples'), CATDS: 1.9559764953072701E-2; n = 1
ACVR2B = conditions: read-out: apparent Kd; compound concentrations: 100 nM and 1000 nM (sheet 'Samples'), CATDS: 2.6273503134627601E-2; n = 1
BCR = conditions: read-out: apparent Kd; compound concentrations: 100 nM and 1000 nM (sheet 'Samples'), CATDS: 2.1537689296735201E-2; n = 1
BMPR1B = conditions: read-out: apparent Kd; compound concentrations: 100 nM and 1000 nM (sheet 'Samples'), CATDS: 2.4616373356857599E-2; n = 1
BRAF = conditions: read-out: apparent Kd; compound concentrations: 100 nM and 1000 nM (sheet 'Samples'), CATDS: 1.9586867815954801E-2; n = 1
BUB1 = conditions: read-out: apparent Kd; compound concentrations: 100 nM and 1000 nM (sheet 'Samples'), CATDS: 2.2537896529622702E-2; n = 1
CIT = conditions: read-out: apparent Kd; compound concentrations: 100 nM and 1000 nM (sheet 'Samples'), CATDS: 2.75730146177765E-2; n = 1
CSNK1A1 = conditions: read-out: apparent Kd; compound concentrations: 100 nM and 1000 nM (sheet 'Samples'), CATDS: 2.3707563911338599E-2; n = 1
CSNK1D = conditions: read-out: apparent Kd, n = 1
CSNK1E = conditions: read-out: apparent Kd, n = 1
EPHA1 = conditions: read-out: apparent Kd; compound concentrations: 100 nM and 1000 nM (sheet 'Samples'), CATDS: 3.1864310867846697E-2; n = 1
FRK = conditions: read-out: apparent Kd; compound concentrations: 100 nM and 1000 nM (sheet 'Samples'), CATDS: 4.4669706945154999E-2; n = 1
FYN = conditions: read-out: apparent Kd; compound concentrations: 100 nM and 1000 nM (sheet 'Samples'), CATDS: 2.2205933689287499E-2; n = 1
MAPK14 = conditions: read-out: apparent Kd; compound concentrations: 100 nM and 1000 nM (sheet 'Samples'), CATDS: 3.89835717032921E-2; n = 1
MAPK9 = conditions: read-out: apparent Kd; compound concentrations: 100 nM and 1000 nM (sheet 'Samples'), CATDS: 1.8300020860960699E-2; n = 1
MAPKAPK2 = conditions: read-out: apparent Kd; compound concentrations: 100 nM and 1000 nM (sheet 'Samples'), CATDS: 2.4524702318677E-2; n = 1
PKN3 = conditions: read-out: apparent Kd; compound concentrations: 100 nM and 1000 nM (sheet 'Samples'), CATDS: 0.20654584562915099; n = 1
PRKCI = conditions: read-out: apparent Kd; compound concentrations: 100 nM and 1000 nM (sheet 'Samples'), CATDS: 3.04574994167322E-2; n = 1
PRKD2 = conditions: read-out: apparent Kd, n = 1
PTK6 = conditions: read-out: apparent Kd; compound concentrations: 100 nM and 1000 nM (sheet 'Samples'), CATDS: 3.9660106147075401E-2; n = 1
RET = conditions: read-out: apparent Kd; compound concentrations: 100 nM and 1000 nM (sheet 'Samples'), CATDS: 0.10726511440353401; n = 1
RIPK2 = conditions: read-out: apparent Kd; compound concentrations: 100 nM and 1000 nM (sheet 'Samples'), CATDS: 0.143338451264474; n = 1
RIPK3 = conditions: read-out: apparent Kd; compound concentrations: 100 nM and 1000 nM (sheet 'Samples'), CATDS: 5.5820006344930999E-2; n = 1
RPS6KB1 = conditions: read-out: apparent Kd; compound concentrations: 100 nM and 1000 nM (sheet 'Samples'), CATDS: 1.9963914199749098E-2; n = 1
SIK2 = conditions: read-out: apparent Kd; compound concentrations: 100 nM and 1000 nM (sheet 'Samples'), CATDS: 2.1322969574131299E-2; n = 1
SIK3 = conditions: read-out: apparent Kd; compound concentrations: 100 nM and 1000 nM (sheet 'Samples'), CATDS: 2.2436255384138602E-2; n = 1
SLK = conditions: read-out: apparent Kd; compound concentrations: 100 nM and 1000 nM (sheet 'Samples'), CATDS: 3.1142117408046201E-2; n = 1
STK10 = conditions: read-out: apparent Kd; compound concentrations: 100 nM and 1000 nM (sheet 'Samples'), CATDS: 2.2718990110139101E-2; n = 1
TGFBR1 = conditions: read-out: apparent Kd, n = 1
TGFBR2 = conditions: read-out: apparent Kd; compound concentrations: 100 nM and 1000 nM (sheet 'Samples'), CATDS: 8.8931452038097006E-2; n = 1
TNIK = conditions: read-out: apparent Kd; compound concentrations: 100 nM and 1000 nM (sheet 'Samples'), CATDS: 1.9385936597074001E-2; n = 1
ILK = conditions: read-out: apparent Kd; compound concentrations:100 nM and 1000 nM (sheet 'Samples'); n = 1
MAP2K1 = conditions: read-out: apparent Kd; compound concentrations:100 nM and 1000 nM (sheet 'Samples'); n = 1
MAP2K2 = conditions: read-out: apparent Kd; compound concentrations:100 nM and 1000 nM (sheet 'Samples'); n = 1
PIK3CA = conditions: read-out: apparent Kd, n = 1
PIK3CD = conditions: read-out: apparent Kd; compound concentrations:100 nM and 1000 nM (sheet 'Samples'); n = 1
PRKD3 = conditions: read-out: apparent Kd; compound concentrations:100 nM and 1000 nM (sheet 'Samples'); n = 1
PSMC3 = conditions: read-out: apparent Kd; compound concentrations:100 nM and 1000 nM (sheet 'Samples'); n = 1
ADCK3 = conditions: read-out: apparent Kd; compound concentrations: 100 nM and 1000 nM (sheet 'Samples'), CATDS: 0.14880786658068901; n = 1
AKT2 = conditions: read-out: apparent Kd; compound concentrations: 100 nM and 1000 nM (sheet 'Samples'), CATDS: 0.130692249594417; n = 1
PIM2 = conditions: read-out: apparent Kd; compound concentrations: 100 nM and 1000 nM (sheet 'Samples'), CATDS: 0.15422664553474699; n = 1
PRKAG2 = conditions: read-out: apparent Kd; compound concentrations: 100 nM and 1000 nM (sheet 'Samples'), CATDS: 0.141920033586769; n = 1
[1] = compound concentrations:100 nM and 1000 nM (sheet 'Samples')

Compound: CC(C)(CN)c1nc(-c2ccc(Cl)c(O)c2)c(-c2ccncc2)[nH]1.O=C(O)C(F)(F)F [SB-477794-AAA]
- potency estimated from few doses (ACVR1B; compound concentrations: 100 nM and 1000 nM (sheet 'Samples'), CATDS: 5.2307110654739801E-2): 55.4 nM
- potency estimated from few doses (ACVR1): 1330 nM
- potency estimated from few doses (ACVR2B): 388 nM
- potency estimated from few doses (BCR): 833 nM
- potency estimated from few doses (BMPR1B): 488 nM
- potency estimated from few doses (BRAF): 1320 nM
- potency estimated from few doses (BUB1): 687 nM
- potency estimated from few doses (CIT): 330 nM
- potency estimated from few doses (CSNK1A1): 562 nM
- potency estimated from few doses (CSNK1D; compound concentrations: 100 nM and 1000 nM (sheet 'Samples'), CATDS: 4.2810001426460499E-2): 92.5 nM
- potency estimated from few doses (CSNK1E; compound concentrations: 100 nM and 1000 nM (sheet 'Samples'), CATDS: 3.2440470018423401E-2): 199 nM
- potency estimated from few doses (EPHA1): 210 nM
- potency estimated from few doses (FRK): 82.8 nM
- potency estimated from few doses (FYN): 730 nM
- potency estimated from few doses (MAPK14): 119 nM
- potency estimated from few doses (MAPK9): 2000 nM
- potency estimated from few doses (MAPKAPK2): 495 nM
- potency estimated from few doses (PKN3): 2.21 nM
- potency estimated from few doses (PRKCI): 241 nM
- potency estimated from few doses (PRKD2; compound concentrations: 100 nM and 1000 nM (sheet 'Samples'), CATDS: 2.0032181023514398E-2): 1170 nM
- potency estimated from few doses (PTK6): 113 nM
- potency estimated from few doses (RET): 9.97 nM
- potency estimated from few doses (RIPK2): 5.13 nM
- potency estimated from few doses (RIPK3): 47.1 nM
- potency estimated from few doses (RPS6KB1): 1200 nM
- potency estimated from few doses (SIK2): 871 nM
- potency estimated from few doses (SIK3): 699 nM
- potency estimated from few doses (SLK): 225 nM
- potency estimated from few doses (STK10): 665 nM
- potency estimated from few doses (TGFBR1; compound concentrations: 100 nM and 1000 nM (sheet 'Samples'), CATDS: 5.82262421070339E-2): 42.5 nM
- potency estimated from few doses (TGFBR2): 15.4 nM
- potency estimated from few doses (TNIK): 1400 nM

Compound: Cc1cc(Nc2nc(-c3cccc(C)n3)nc3ccccc23)ccn1 [GW872411X]
- potency estimated from few doses (ACVR1B; [1]): 471 nM
- potency estimated from few doses (CSNK1D; [1]): 1530 nM
- potency estimated from few doses (CSNK1E; [1]): 1700 nM
- potency estimated from few doses (ILK): 1610 nM
- potency estimated from few doses (MAP2K1): 2130 nM
- potency estimated from few doses (MAP2K2): 1690 nM
- potency estimated from few doses (PIK3CA; [1]): 247 nM
- potency estimated from few doses (PIK3CD): 155 nM
- potency estimated from few doses (PRKD2; [1]): 4.12 nM
- potency estimated from few doses (PRKD3): 6.25 nM
- potency estimated from few doses (PSMC3): 1810 nM
- potency estimated from few doses (TGFBR1; [1]): 182 nM

Compound: COc1ccc(-c2ccc3c(NC(=O)C4CC4)n[nH]c3n2)cc1 [SB-711237]
- potency estimated from few doses (ACVR1B; compound concentrations: 100 nM and 1000 nM (sheet 'Samples'), CATDS: 0.16866039240373501): 1180 nM
- potency estimated from few doses (ADCK3): 1590 nM
- potency estimated from few doses (AKT2): 2260 nM
- potency estimated from few doses (PIK3CA; compound concentrations: 100 nM and 1000 nM (sheet 'Samples'), CATDS: 0.46102021867548298): 210 nM
- potency estimated from few doses (PIM2): 1450 nM
- potency estimated from few doses (PRKAG2): 1790 nM
